In all, about 2,300 compounds went through this assay and about 330 (14%) showed activity. A selection follows. A number with no mark means an inactive call.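 The calls were made as follows: active = median modified Z-score above 1.96; inactive = 1.96 or below.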
Tested on: HepG2 Srxn1-GFP reporter cells (+30 nM CDDO-Me)
Experiment: Srxn1-GFP intensity median modified Z-score relative to plate median; higher = stronger NRF2 / oxidative stress reporter activation, active = hit call of the paper
Conditions: 10 µM; exposure time: 24h
Method in brief: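 The per-plate modified Z-score of GFP intensity, taken as a median across replicates, is what each value represents. Three replicate plates of HepG2 Srxn1-GFP BAC reporter cells were exposed for 24 h to an NRF2 activator at 30 nM combined with compound at 10 μM (≤0.1% DMSO). Cytoplasmic GFP per cell was read from confocal images, excluding any with under 100 cells, and scaling used 1.4826 × median absolute deviation.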

| Structure (SMILES) | Srxn1-GFP intensity median modified Z-score |
| --- | --- |
| O=C1CC[C@@]2(O)[C@H]3Cc4ccc(O)c5c4C2(CCN3CC2CC2)C1O5 (stereo partly specified) [euspeclibcmpd560] | -0.0532 |
| Cc1c[nH]cn1 [euspeclibcmpd2111] | -0.158 |
| CC1=CCC[C@@H]2C1(C)CCC(C)[C@@]2(C)CC/C(C)=C/Cn1c[n+](C)c2c(=N)nc[nH]c21 (stereo partly specified) [euspeclibcmpd1491] | 13.7 (active) |
| COc1ccc2c(c1O)[C@@]13CCN(C)[C@@H](C2)C1=CC(OC)C(=O)C3 (stereo partly specified) [euspeclibcmpd1375] | -0.172 |
| CC(C)c1ccc2c(c1O)CCC1c3coc(O)c3CC[C@]21C (stereo partly specified) [euspeclibcmpd2379] | -0.468 |
| Nc1ccc([As](=O)(O)O)cc1 [euspeclibcmpd2461] | 11.1 (active) |
| O=C1CC2OCC=C3CN4CC[C@]56c7ccccc7N1C5[C@H]2[C@H]3CC46 (stereo partly specified) [euspeclibcmpd327] | -0.00366 |
| COP(=S)(OC)Oc1ccc(SC)c(C)c1 [euspeclibcmpd1025] | -0.288 |
| O=C(CCCN1CCC2(CC1)C(=O)NCN2c1ccccc1)c1ccc(F)cc1 [euspeclibcmpd405] | 10.2 (active) |
| C#C[C@]1(O)CCC2C3CC=C4CC(=O)CCC4C3CC[C@@]21C (stereo partly specified) [euspeclibcmpd2279] | 0.0789 |
| C#C[C@]1(O)CCC2C3CC=C4CC(=O)CCC4C3CC[C@@]21C (stereo partly specified) [euspeclibcmpd2269] | 1.21 |
| CCCCOC(=O)c1ccccc1C(=O)OCCCC [euspeclibcmpd1242] | -0.441 |
| CCCCCCCCC(=O)NCc1ccc(O)c(OC)c1 [euspeclibcmpd1268] | -0.241 |
| C[C@H]1CC[C@]2(NC1)OC1CC3C4CCC5C[C@@H](O[C@@H]6O[C@H](CO)[C@H](O[C@H]7O[C@H](CO)[C@@H](O)[C@H](O[C@@H]8OC[C@@H](O)[C@H](O)[C@H]8O)[C@H]7O[C@@H]7O[C@H](CO)[C@@H](O)[C@H](O)[C@H]7O)[C@H](O)[C@H]6O)CC[C@]5(C)C4CC[C@]3(C)C1[C@@H]2C (stereo partly specified) [euspeclibcmpd480] | 71.3 (active) |
| CC(=O)O[C@H]1C[C@H](O[C@H]2[C@@H](O)C[C@H](O[C@H]3[C@@H](O)C[C@H](O[C@H]4CC[C@@]5(C)C(CCC6C5C[C@@H](O)[C@]5(C)C(c7coc(O)c7)CC[C@]65O)C4)O[C@@H]3C)O[C@@H]2C)O[C@H](C)[C@H]1O[C@@H]1O[C@H](CO)[C@@H](O)[C@H](O)[C@H]1O (stereo partly specified) [euspeclibcmpd420] | -0.493 |
| C[C@@H]1CC[C@@]2(NC1)O[C@H]1C[C@H]3C4CC=C5C[C@@H](O)CC[C@]5(C)C4CC[C@]3(C)C1[C@@H]2C (stereo partly specified) [euspeclibcmpd1732] | 0.173 |
| CC1CCC2(OC1)OC1C(O)C3C4CCC5CC(OC6OC(CO)C(OC7OC(CO)C(O)C(OC8OCC(O)C(O)C8O)C7OC7OC(CO)C(O)C(OC8OC(CO)C(O)C(O)C8O)C7O)C(O)C6O)C(O)CC5(C)C4CCC3(C)C1C2C (stereo unspecified) [euspeclibcmpd1933] | 22.3 (active) |
| CCNC1(c2cccs2)CCCCC1=O (stereo unspecified) [euspeclibcmpd629] | -0.153 |
| O=C1NC(=O)C(=O)C(=O)N1 [euspeclibcmpd1767] | 0.258 |
| NC(=O)C[S@@+]([O-])C(c1ccccc1)c1ccccc1 [euspeclibcmpd2097] | 0.795 |
| O=c1[nH]c(=O)n(Cl)c(=O)n1Cl [euspeclibcmpd2375] | 0.319 |
| c1cncc(C2CCCCN2)c1 (stereo unspecified) [euspeclibcmpd1406] | 0.116 |
| COc1ccc2c(c1)[C@]13CCCC[C@@H]1[C@H](C2)N(C)CC3 [euspeclibcmpd87] | 0.145 |
| CC(=O)OC1CC(OC(C)=O)C2(C)C(CC(OC(C)=O)C3(C)C2CCC2(C)C(c4ccoc4)C(=O)C4OC423)C1(C)C (stereo unspecified) [euspeclibcmpd1943] | 1.55 |
| CC1(C)C(=O)C2O[C@@H]2[C@@]2(C)C1C[C@@H](O)[C@]1(C)C2CC[C@@]2(C)[C@H](c3ccoc3)OC(=O)C3OC321 (stereo partly specified) [euspeclibcmpd1634] | 0.977 |
| CC1(C)C(=O)C=C[C@@]2(C)C1C[C@@H](O)[C@]1(C)C2CC[C@@]2(C)[C@H](c3ccoc3)OC(=O)C3O[C@]321 (stereo partly specified) [euspeclibcmpd1629] | 32.4 (active) |

— the supplement of paper PMC10498489
